Here are results for 40 compounds from PubChem BioAssay (NCI).

About 83,000 compounds went through this panel and 20% of them were active in at least one assay; those are over-represented in the sample as a whole.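 48-hour exposure, single concentration, 96-well plates; percent growth endpoint where 0 means no net growth. Active: below 10.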 The source made the active and inactive calls.

The test system of the test is ACHN renal. As to the kind of experiment: NCI-60 one-dose screen, 48 h (100 = growth as untreated, 0 = no growth, -100 = all killed). The note with it: 10 µM unless noted. Here is the method: Growth inhibition of the ACHN human tumor cell line is measured as a screen for anti-cancer activity. Cells are grown in 96 well plates and exposed to the test compound for 48 hours. Compounds are tested at a single concentration, which is 10^-5 M for most compounds. The reported endpoint is percent growth (GI% or GIPRCNT), where numbers from 0 - 100% represent growth inhibition, and numbers from -100% - 0 represent cell death. For example, a value of 40 represents 60% growth inhibition. A value of 0 means no net growth occurred over the course of the experiment. A value of -40 indicates 40% of cells at the beginning of the experiment died by the end of the experiment. A value of -100 means all cells are dead at the end of the experiment.
NCI-60 Human Tumor Cell Lines Screen was performed using the standard one-dose NCI protocol, which is described in more detail at https://dtp.cancer.gov/discovery_development/nci-60/default.htm.
Compounds with GIPRCNT values below 10 were considered active. Activity score was based on GIPRCNT using the following formula: […]
Score is 0 for GIPRCNT values of 100 or above, 50 for GIPRCNT values of 0, and 100 for GIPRCNT values of -100.
With `NC1=CSC2=N/C(=C\c3ccc(Cl)cc3)C(=O)N12`, the growth was 88.3% (inactive).
For `CC1CN(Cc2ccco2)C(=S)N(c2ccccc2)C1=O` (stereo not given), the growth is 93.8% (inactive).
For the compound `COc1cc(C(=O)/C=C/c2c(C)n([O-])c3ccc(C)cc3[n+]2=O)cc(OC)c1OC`, the growth was -40.9% (active).
On to `COc1ccc(CN(c2ccc(C)cc2)C2OC(=O)c3ccccc32)cc1OC` (stereo not given), for which the growth is 95% (inactive).
With `CCN(CC)Cc1cc(Nc2c3ccc(Cl)cc3nc3c(C)cccc23)ccc1O`, the growth is -86.4% (active).
Turning to `CC(=O)N1CC(Nc2ccc(OC(F)(F)F)cc2)=CC1=O`, the growth was 53.4% (inactive).
With `CCCCCN(CCCCC)CCC[C@@H](C)[C@H]1CC[C@H]2[C@@H]3[C@H](OCCCN)C[C@@H]4C[C@H](OCCCN)CC[C@]4(C)[C@H]3C[C@H](OCCCN)[C@]12C` the figure was 54.7% (inactive).
As for `COc1ccc(C(=O)COc2ccc(/C=C3\Oc4ccc(Cl)cc4C3=O)cc2)cc1`, the growth is 109% (inactive).
The same measure for `c1c2c(cc3c1OCO3)Cc1cc3c(cc1Cc1cc4c(cc1C2)OCO4)OCO3`: 101% (inactive).
Consider `NS(=O)(=O)c1ccc(Nc2nc3n[nH]c(Nc4ccccc4)c3c(=O)[nH]2)cc1`, for which the growth is 109% (inactive).
As for `O=C1Nc2ccccc2/C1=C/C(=N/c1nnc(-c2ccccc2)s1)c1ccccc1`, the growth is -54.8% (active).
As to `O=C1/C(=C/c2ccc(F)cc2)CN(C(=O)CCN2CCC(=NO)CC2)C/C1=C\c1ccc(F)cc1`, the growth is -66.3% (active).
As for `COC1C/C(=N\O)C2OC(c3ccccc3)OCC2O1` (stereo not given), the growth is 108% (inactive).
With `c1ccc(Sc2ncnc3ccccc23)cc1` the figure was 90.9% (inactive).
Consider `Cc1ccc(SCN2CCN(c3cccc(Cl)c3)CC2)cc1`, for which the growth is 104% (inactive).
In the case of `CCN1CCN(Cc2ccc(NC(=O)Nc3nc4ccc(Oc5ccnc(C(=O)NC)c5)cc4s3)cc2C(F)(F)F)CC1`, the growth is -84.5% (active).
Turning to `O=c1c(/C=C/c2ccco2)nnc(SCCN2CCOCC2)n1/N=C/c1ccc([N+](=O)[O-])cc1`, the growth is 99.7% (inactive).
As for `COc1cc(C2CC(=O)Nc3c2c(C)nn3-c2nc3ccccc3[nH]2)cc(OC)c1OC` (stereo not given), the growth is 102% (inactive).
For `c1ccc2sc(SCCCn3ccnc3)nc2c1`, the growth is 100% (inactive).
The same measure for `CCOC(=O)c1cnc2ccc(OC)cc2c1Nc1cccc(S(=O)(=O)NC)c1`: 91.5% (inactive).
The same measure for `CCCCCCCCCCNC(=O)CCl`: 78% (inactive).
For the compound `CCCCCC(=O)N(CCCC)CCCC`, the growth is 101% (inactive).
For the compound `Nc1c(C(=O)Nc2cccc3c2OCCO3)sc2nc3c(cc12)C(=O)CCC3`, the growth is 55.4% (inactive).
Turning to `N=c1c2ccccc2nc2n1CCCCC2`, the growth is 105% (inactive).
With `COc1ccc(S(=O)(=O)NCCNc2nccc(-c3c(-c4cccc(N)c4)nc4sccn34)n2)cc1` the figure was 95.3% (inactive); with `C=C(CN1CCN(c2cccc(C(F)(F)F)n2)CC1)c1ccc(C(=O)Nc2ccccc2N)cc1`, 34% (inactive); with `O=C(O)c1cn(C2CC2)c2cc(N3CCN(Cc4nc5c(cnn5-c5ccc([N+](=O)[O-])cc5)c(=O)[nH]4)CC3)c(F)cc2c1=O`, 103% (inactive).
Consider `O=[N+]([O-])c1cccc(-c2nc3sccn3c2-c2ccnc(NCCNS(=O)(=O)c3ccc(C(F)(F)F)cc3)n2)c1`, for which the growth is 22.5% (inactive).
The same measure for `C=C1C(=O)O[C@H]2[C@H]1CC/C(Cn1cc(Cn3ccc4cc(Cl)ccc43)nn1)=C\CC[C@@]1(C)O[C@@H]21`: -97.8% (active).
With `CC(C)CC(CC1=CCC2CC1C2(C)C)C1=C(O)C(C)(C)C(=O)C(C)(C)C1=O` (stereo not given) the figure was 3.98% (active); with `COc1ccc(-c2nn(-c3ccccc3)cc2/C=C/C(=O)OCc2cn(-c3ccc(F)c(Cl)c3)nn2)cc1`, 83.3% (inactive).
`O=C1C=CC(=O)N1c1ccc(Cc2ccc(N3C(=O)C=CC3=O)cc2)cc1`: the growth is 94.1% (inactive).
The same measure for `COc1ccc(-c2cc(/C=C3\C(=O)Nc4ccc(Cl)cc43)[nH]n2)cc1`: 56.7% (inactive).
With `COc1ccc(N(Cc2cc(OC)c(OC)c(OC)c2)C2OC(=O)c3ccccc32)cc1` (stereo not given) the figure was 61.5% (inactive).
With `Cc1sc2nc3[nH]/c(=C\c4ccc(Cl)cc4)c(=O)n3c(=O)c2c1C` the figure was 101% (inactive).
For `CC/C=C\C[C@H](F)C/C=C1/C(=O)C=C[C@@H]1C/C=C\CCCC(=O)O`, the growth is 39.5% (inactive).
The same measure for `Cc1ccc(/C=C2\Oc3cc(OCC(=O)c4ccc(Cl)cc4)ccc3C2=O)cc1`: 95.2% (inactive).
Take `COc1ccc(/C=N\NC(=O)CN2CCN(c3cc4c(cc3F)c(=O)c(C(=O)N/N=C/c3ccc(OC)cc3)cn4C3CC3)CC2)cc1`: the growth is 89.7% (inactive).
In the case of `O=C(CN1CCN(c2cc3c(cc2F)c(=O)c(C(=O)O)cn3C2CC2)CC1)Nc1nc(-c2ccc(Cl)cc2)cs1`, the growth was 25.1% (inactive).
As for `CC(=O)CC(C)(C)c1ccc(Cl)cc1`, the growth is 102% (inactive).
